Results from ChEMBL document CHEMBL2218924, “A broad activity screen in support of a chemogenomic map for kinase signalling research and drug discovery” (Biochem J, 2013).

What was measured:
[1] = target: Tyrosine-protein kinase ABL1 (Homo sapiens) (UniProt P00519); conditions: at 1 µM
[2] = target: Tyrosine-protein kinase ABL1 (Homo sapiens) (UniProt P00519); conditions: at 10 µM
[3] = target: Tyrosine-protein kinase ABL2 (Homo sapiens) (UniProt P42684); conditions: at 1 µM
[4] = target: Tyrosine-protein kinase ABL2 (Homo sapiens) (UniProt P42684); conditions: at 10 µM
[5] = target: T1, Aurora kinase A (Homo sapiens) (UniProt O14965); conditions: at 1 µM
T1 sequence (whole entry): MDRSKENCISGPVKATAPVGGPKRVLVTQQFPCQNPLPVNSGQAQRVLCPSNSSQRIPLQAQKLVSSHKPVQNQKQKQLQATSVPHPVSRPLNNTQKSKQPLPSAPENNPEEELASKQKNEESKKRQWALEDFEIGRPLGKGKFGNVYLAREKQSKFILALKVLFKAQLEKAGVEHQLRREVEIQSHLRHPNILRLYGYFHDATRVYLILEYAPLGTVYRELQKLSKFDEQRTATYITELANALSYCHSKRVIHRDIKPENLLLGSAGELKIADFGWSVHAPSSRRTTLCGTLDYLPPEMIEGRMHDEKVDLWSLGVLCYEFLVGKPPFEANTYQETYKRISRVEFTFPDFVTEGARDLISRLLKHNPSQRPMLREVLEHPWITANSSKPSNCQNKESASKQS

[6] = target: T1, Aurora kinase A (Homo sapiens); conditions: at 10 µM
[7] = target: Aurora kinase B (Homo sapiens) (UniProt Q96GD4); conditions: at 1 µM
[8] = target: Aurora kinase B (Homo sapiens) (UniProt Q96GD4); conditions: at 10 µM
[9] = target: T2, Aurora kinase C (Homo sapiens) (UniProt Q9UQB9); conditions: at 10 µM
T2 sequence (whole entry): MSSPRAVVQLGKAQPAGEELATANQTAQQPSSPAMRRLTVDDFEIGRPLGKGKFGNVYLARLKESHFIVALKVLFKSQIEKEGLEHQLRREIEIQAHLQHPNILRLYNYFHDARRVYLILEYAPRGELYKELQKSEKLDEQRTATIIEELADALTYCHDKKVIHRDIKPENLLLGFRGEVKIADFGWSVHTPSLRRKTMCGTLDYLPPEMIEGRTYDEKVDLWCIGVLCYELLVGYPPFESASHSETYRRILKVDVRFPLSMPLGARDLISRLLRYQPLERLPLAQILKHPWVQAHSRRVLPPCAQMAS

[10] = target: Tyrosine-protein kinase receptor UFO (Homo sapiens) (UniProt P30530); conditions: at 10 µM
[11] = target: Protein-tyrosine kinase 6 (Homo sapiens) (UniProt Q13882); conditions: at 1 µM
[12] = target: Protein-tyrosine kinase 6 (Homo sapiens) (UniProt Q13882); conditions: at 10 µM
[13] = target: Tyrosine-protein kinase Blk (Homo sapiens) (UniProt P51451); conditions: at 1 µM
[14] = target: Tyrosine-protein kinase Blk (Homo sapiens) (UniProt P51451); conditions: at 10 µM
[15] = target: T3, Mitogen-activated protein kinase kinase kinase 5 (Homo sapiens) (UniProt Q99683); conditions: at 10 µM
T3 sequence (whole entry): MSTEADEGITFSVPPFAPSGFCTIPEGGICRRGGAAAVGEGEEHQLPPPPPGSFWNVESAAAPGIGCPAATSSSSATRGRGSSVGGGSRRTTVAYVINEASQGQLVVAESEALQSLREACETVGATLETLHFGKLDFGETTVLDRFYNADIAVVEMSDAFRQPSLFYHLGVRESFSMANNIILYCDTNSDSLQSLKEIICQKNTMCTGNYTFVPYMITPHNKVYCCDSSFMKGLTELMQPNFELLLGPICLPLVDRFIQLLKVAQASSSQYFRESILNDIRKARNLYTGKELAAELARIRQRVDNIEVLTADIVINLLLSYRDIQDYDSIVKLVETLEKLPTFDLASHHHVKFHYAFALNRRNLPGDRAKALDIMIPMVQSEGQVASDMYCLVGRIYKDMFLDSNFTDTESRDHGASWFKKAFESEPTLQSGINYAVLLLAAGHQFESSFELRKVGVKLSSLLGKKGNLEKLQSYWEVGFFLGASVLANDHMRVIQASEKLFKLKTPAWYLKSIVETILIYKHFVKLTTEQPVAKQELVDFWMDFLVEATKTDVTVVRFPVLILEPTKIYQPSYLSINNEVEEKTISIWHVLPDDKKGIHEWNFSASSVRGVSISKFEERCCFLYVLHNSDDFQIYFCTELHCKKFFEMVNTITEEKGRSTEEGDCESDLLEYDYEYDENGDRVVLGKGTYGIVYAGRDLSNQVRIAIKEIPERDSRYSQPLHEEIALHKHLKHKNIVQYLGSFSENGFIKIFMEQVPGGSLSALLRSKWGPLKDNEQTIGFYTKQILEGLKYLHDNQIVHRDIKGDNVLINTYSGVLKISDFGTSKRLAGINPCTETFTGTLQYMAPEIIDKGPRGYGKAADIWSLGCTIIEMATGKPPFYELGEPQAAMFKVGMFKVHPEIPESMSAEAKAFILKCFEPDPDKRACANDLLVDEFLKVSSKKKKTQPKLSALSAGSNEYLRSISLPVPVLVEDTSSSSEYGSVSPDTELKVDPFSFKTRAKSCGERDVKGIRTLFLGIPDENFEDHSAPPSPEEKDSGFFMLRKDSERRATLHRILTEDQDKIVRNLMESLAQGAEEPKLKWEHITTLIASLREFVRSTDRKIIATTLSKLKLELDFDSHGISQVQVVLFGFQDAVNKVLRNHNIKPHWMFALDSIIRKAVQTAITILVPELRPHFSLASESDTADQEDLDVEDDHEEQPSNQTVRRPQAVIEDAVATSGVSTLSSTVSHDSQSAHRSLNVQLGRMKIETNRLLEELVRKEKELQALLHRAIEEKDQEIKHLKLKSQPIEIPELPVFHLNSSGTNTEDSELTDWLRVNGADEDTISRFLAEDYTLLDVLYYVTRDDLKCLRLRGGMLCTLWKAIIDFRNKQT

[16] = target: T2, Aurora kinase C (Homo sapiens); conditions: at 1 µM
[17] = target: Tyrosine-protein kinase receptor UFO (Homo sapiens) (UniProt P30530); conditions: at 1 µM
[18] = target: Tyrosine-protein kinase BTK (Homo sapiens) (UniProt Q06187); conditions: at 1 µM
[19] = target: Tyrosine-protein kinase BTK (Homo sapiens) (UniProt Q06187); conditions: at 10 µM

Sequence of Tyrosine-protein kinase ABL2 (Homo sapiens) (P42684 whole entry): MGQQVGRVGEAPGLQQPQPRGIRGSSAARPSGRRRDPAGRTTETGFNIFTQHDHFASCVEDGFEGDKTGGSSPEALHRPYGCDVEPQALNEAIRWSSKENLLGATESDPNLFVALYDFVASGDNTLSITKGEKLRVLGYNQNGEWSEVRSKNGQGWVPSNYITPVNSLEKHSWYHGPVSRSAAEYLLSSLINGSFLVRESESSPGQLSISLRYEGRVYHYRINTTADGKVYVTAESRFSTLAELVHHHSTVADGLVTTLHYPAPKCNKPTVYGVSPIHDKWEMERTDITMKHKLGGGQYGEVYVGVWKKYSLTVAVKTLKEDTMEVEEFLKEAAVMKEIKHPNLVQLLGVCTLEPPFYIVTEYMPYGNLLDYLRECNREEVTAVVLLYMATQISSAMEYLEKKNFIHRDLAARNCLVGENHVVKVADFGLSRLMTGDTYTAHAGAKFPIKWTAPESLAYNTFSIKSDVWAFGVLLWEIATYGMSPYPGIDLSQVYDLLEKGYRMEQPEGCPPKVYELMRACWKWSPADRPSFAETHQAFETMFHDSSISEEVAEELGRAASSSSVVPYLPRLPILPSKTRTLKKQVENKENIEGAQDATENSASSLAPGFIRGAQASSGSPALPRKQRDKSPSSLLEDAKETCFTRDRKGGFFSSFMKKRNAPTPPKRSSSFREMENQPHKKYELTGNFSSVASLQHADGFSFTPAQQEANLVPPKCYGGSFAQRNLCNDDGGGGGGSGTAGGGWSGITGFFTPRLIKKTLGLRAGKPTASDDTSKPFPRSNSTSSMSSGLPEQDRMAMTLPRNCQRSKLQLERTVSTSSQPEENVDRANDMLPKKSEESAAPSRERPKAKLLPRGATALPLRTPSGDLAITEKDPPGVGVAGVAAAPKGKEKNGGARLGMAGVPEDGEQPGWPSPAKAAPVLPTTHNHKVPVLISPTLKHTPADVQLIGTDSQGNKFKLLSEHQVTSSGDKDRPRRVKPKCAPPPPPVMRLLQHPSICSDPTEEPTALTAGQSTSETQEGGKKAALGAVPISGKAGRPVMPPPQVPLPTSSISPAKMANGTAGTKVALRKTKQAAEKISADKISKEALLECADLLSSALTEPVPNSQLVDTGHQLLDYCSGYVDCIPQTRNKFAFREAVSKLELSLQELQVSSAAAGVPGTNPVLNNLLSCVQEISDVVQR
Sequence of Tyrosine-protein kinase Blk (Homo sapiens) (P51451 2-505 limits assumed): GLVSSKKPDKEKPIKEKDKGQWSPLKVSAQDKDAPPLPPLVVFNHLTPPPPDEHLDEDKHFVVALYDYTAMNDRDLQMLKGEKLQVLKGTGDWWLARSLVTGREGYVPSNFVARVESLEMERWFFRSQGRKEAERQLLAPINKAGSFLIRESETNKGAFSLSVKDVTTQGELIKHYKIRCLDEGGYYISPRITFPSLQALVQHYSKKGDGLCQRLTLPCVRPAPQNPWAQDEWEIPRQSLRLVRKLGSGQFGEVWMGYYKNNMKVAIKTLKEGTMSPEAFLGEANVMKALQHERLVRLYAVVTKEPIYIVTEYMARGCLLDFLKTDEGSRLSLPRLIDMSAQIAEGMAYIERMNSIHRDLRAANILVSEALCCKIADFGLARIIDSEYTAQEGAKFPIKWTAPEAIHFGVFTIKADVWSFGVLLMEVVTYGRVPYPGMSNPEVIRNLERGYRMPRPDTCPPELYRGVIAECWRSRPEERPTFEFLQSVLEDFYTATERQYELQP
Sequence of Tyrosine-protein kinase ABL1 (Homo sapiens) (P00519 whole entry): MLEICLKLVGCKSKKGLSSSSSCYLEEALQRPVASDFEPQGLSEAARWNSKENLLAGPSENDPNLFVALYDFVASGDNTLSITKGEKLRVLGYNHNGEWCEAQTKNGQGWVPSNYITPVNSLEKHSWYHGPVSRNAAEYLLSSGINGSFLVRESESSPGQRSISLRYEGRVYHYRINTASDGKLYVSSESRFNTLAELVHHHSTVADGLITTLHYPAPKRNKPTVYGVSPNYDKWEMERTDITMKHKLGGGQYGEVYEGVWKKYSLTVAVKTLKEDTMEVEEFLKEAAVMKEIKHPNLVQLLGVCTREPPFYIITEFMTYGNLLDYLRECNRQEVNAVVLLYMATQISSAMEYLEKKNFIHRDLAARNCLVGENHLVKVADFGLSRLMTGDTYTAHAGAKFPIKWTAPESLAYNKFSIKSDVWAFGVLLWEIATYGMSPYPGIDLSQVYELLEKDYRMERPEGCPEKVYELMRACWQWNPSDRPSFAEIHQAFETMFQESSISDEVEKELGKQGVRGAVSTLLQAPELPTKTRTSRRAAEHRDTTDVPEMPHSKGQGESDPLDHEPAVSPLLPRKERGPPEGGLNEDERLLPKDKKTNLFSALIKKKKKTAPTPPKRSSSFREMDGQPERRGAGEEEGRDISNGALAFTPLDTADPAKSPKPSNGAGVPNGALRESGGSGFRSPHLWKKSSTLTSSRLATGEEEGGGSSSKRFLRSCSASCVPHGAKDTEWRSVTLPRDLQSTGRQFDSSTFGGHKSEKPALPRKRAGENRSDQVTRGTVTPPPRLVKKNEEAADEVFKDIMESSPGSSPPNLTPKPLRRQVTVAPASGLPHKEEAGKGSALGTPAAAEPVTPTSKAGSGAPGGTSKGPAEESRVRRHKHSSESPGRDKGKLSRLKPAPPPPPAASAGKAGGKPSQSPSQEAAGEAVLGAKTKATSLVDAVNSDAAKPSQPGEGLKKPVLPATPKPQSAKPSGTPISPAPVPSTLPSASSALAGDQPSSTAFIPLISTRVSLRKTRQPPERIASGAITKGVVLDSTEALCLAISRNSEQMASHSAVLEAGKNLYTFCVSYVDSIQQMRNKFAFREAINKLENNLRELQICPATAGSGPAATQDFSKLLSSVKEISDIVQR
Sequence of Tyrosine-protein kinase receptor UFO (Homo sapiens) (P30530 whole entry): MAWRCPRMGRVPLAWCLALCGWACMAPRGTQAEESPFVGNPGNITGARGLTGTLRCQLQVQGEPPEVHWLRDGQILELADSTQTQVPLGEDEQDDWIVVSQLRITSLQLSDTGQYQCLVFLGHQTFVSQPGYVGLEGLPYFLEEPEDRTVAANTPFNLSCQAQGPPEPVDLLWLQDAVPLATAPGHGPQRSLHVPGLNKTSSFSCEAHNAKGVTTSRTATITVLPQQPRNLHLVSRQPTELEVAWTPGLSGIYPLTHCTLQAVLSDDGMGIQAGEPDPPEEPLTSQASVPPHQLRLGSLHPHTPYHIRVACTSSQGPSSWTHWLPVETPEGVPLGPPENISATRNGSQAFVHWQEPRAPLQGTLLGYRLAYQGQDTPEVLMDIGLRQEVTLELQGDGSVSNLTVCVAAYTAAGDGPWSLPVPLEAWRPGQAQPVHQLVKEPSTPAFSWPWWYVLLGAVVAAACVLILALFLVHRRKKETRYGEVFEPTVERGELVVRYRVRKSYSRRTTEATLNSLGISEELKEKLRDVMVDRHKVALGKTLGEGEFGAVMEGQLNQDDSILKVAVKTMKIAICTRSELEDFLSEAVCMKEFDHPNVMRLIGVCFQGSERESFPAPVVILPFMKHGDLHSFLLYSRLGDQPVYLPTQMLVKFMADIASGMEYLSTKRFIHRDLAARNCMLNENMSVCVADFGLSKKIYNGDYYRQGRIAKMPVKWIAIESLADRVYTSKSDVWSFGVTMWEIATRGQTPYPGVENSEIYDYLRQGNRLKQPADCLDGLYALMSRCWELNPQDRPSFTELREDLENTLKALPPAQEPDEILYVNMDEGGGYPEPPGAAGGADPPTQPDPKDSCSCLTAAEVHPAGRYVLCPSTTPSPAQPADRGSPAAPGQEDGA
Sequence of Protein-tyrosine kinase 6 (Homo sapiens) (Q13882 whole entry, looked up): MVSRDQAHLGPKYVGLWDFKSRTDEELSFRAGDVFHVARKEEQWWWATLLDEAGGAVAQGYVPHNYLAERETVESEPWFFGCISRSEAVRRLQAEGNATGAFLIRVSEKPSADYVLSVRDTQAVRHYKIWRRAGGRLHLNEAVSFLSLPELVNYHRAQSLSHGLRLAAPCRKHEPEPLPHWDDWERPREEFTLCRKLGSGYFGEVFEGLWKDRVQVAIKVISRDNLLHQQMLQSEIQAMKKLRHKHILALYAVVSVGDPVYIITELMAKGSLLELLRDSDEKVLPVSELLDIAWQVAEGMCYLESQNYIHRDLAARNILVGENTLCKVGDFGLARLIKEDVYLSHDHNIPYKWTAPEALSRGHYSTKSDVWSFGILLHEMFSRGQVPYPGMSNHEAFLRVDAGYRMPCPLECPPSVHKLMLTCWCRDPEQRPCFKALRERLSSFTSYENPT
Sequence of Aurora kinase B (Homo sapiens) (Q96GD4 whole entry): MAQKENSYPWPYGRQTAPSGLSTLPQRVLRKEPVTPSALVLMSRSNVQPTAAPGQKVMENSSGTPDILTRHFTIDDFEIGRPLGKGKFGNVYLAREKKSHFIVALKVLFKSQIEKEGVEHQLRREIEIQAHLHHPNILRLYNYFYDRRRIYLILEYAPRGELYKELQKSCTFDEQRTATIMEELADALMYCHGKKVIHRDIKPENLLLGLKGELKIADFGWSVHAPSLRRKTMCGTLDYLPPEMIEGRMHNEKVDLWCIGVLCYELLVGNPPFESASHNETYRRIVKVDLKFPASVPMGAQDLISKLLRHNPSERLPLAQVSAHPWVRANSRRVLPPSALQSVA

Row | Structure (SMILES) | residual activity [1] [%] | residual activity [2] [%] | residual activity [3] [%] | residual activity [4] [%] | residual activity [5] [%] | residual activity [6] [%] | residual activity [7] [%] | residual activity [8] [%] | residual activity [9] [%] | residual activity [10] [%] | residual activity [11] [%] | residual activity [12] [%] | residual activity [13] [%] | residual activity [14] [%] | residual activity [15] [%] | residual activity [16] [%] | residual activity [17] [%] | residual activity [18] [%] | residual activity [19] [%]
1 | COc1ccc2c(c1)c(C1=C(c3c[nH]c4ccccc34)C(=O)NC1=O)cn2CCCN(C)C | 107 | 114 | 113 | 74 | 100 | 97 | 39 | 7 | 59 | 40 | 98 | 82 | 57 | 7 |  |  |  |  | 
2 | NC(=O)c1ccc(-c2nc(-c3ccc4c(c3)OCCO4)c(-c3ccccn3)[nH]2)cc1 |  | 92 |  | 83 |  |  | 89 | 70 | 90 | 85 |  |  | 88 | 85 | 96 | 84 | 77 |  | 
3 | COc1ccc(Cl)cc1NC(=O)Nc1cc(C)nc2ccccc12 | 87 | 145 |  |  | 89 | 136 |  |  |  | 88 |  |  |  | 78 |  |  | 98 |  | 
4 | CC(C)N(CCC(=O)c1ccc2ccccc2c1)Cc1ccccc1 |  |  |  |  |  |  |  | 83 | 61 | 74 |  |  |  |  |  | 76 | 69 |  | 
5 | O=C(Nc1nc2ccccc2n1CCN1CCOCC1)c1cccc([N+](=O)[O-])c1 |  |  | 100 |  | 101 | 103 | 100 | 40 |  | 78 |  |  | 111 | 100 | 110 |  | 75 | 100 | 109
6 | CN([C@@H](Cc1ccc(OS(=O)(=O)c2cccc3cnccc23)cc1)C(=O)N1CCN(c2ccccc2)CC1)S(=O)(=O)c1cccc2cnccc12 |  | 86 |  |  |  |  |  |  |  |  |  |  | 98 | 81 |  |  |  | 100 | 86
7 | Nc1nc(Nc2ccc(S(N)(=O)=O)cc2)nn1C(=O)c1c(F)cccc1F |  |  | 34 | 8 |  |  |  |  | 1 | 13 | 106 | 74 | 74 | 9 | 46 | 6 | 56 |  | 
8 | Nc1nccc(-c2c(-c3ccc(F)cc3)ncn2C2CCNCC2)n1 |  |  |  | 65 |  |  |  | 72 | 78 |  |  | 30 |  |  |  |  |  |  | 
9 | O=C1NC(=O)C(c2cn(CCCO)c3ncccc23)=C1c1cnccn1 |  |  |  |  | 78 | 81 | 14 | 9 | 88 | 59 |  |  | 78 | 69 | 78 | 97 | 61 |  | 
10 | O=C(c1cc2cc(O)ccc2[nH]1)c1cc2cc(O)ccc2[nH]1 | 11 | -6 | 27 | 4 | 23 | 6 | 9 | -1 | 24 | 15 |  |  | 6 | 1 |  | 61 | 50 | 78 | 34
